# Rows were chosen to be rich in hits. Some 21% of all compounds tested hit in one or more screens of this group.
# DT40 TDP1 CPT: growth inhibition of DT40 Tdp1-/-;hTDP1 cells with camptothecin (screen for TDP1 inhibitors); chicken DT40 Tdp1-/-;hTDP1 cells + 20 nM CPT, ATP luminescence, 48 h; Potency, µM (titrated, usually from 46.2 µM), without a hit: top-dose activity change, negative = growth inhibition, usual class: inhibitors; hit rate 12% among 420,000; note: potency is the fitted concentration of half-maximal effect; % is set by controls: 0 for no effect and ±100 for the full control effect; nearly all actives have a fitted effect of over 55% in size
#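 Cell growth measured by CellTiter-Glo luminescence after a minimum 48 h, 37 C compound exposure with 20 nM CPT in Tdp1-knockout DT40 cells stably expressing hTDP1, seeded 400/well; qHTS titration format.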
# IL1B secr inh: inhibitors of inflammasome signaling (IL-1 beta secretion); THP-1 LPS/ATP IL-1B secretion, AlphaLISA, 16 h; stronger effect = lower value; activity change, % at 57.5 µM; hit rate 4.7% among 360,000; AID 743279; in the data active = activity change below about -50%; inconclusive = mostly about -30% to -49%; note: % is set by controls: 0 for no effect and ±100 for the full control effect
#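 THP-1 cells pretreated 1 hr with compounds (up to 57.5 uM final), then stimulated with LPS (250 ng/mL final) plus ATP (1.25 mM final); secreted IL-1B measured by AlphaLISA after 16 hr, decreased signal indicating inhibition.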
# DRD3 agonist: activates the human D3 dopamine receptor. D3R DiscoveRx beta-arrestin cells, luminescence, 90 min. hit rate 0.58% among 410,000. max activation, %. P35462; in the data active = max activation above about 30%; note: 0% is about no effect
#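 Cells at 1500/well, incubated overnight, then treated with pinned compounds (dopamine as control) for 90 min at 37 degrees C. DiscoveRx reagent added for 30 - 60 minutes at room temperature; luminescence read.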
# DRD3 antagonist: blocks the human D3 dopamine receptor. hit rate 2.5% among 360,000. P35462. max response, negative = inhibition, %. D3R cells, DiscoveRx beta-arrestin luminescence, antagonist mode; stronger effect = lower value. AID 652054; in the data active = max response below about -50%; inconclusive = no clear call, values can overlap the other calls; note: % is set by controls: 0 for no effect and ±100 for the full control effect
#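 Cells expressing the human receptor were seeded at 1500 cells/well, incubated overnight at 37 degrees C in 5% CO2, then exposed to library compounds with dopamine controls for 90 minutes at 37 degrees C before luminescent detection.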
# TDP1 cell noCPT: qHTS for Inhibitors of human tyrosyl-DNA phosphodiesterase 1 (TDP1): qHTS in cells in absence of CPT. DT40 Tdp1-/- hTDP1 cells, no CPT, ATP luminescence, 48 h. Potency, µM (doses to about 46.2 µM), for the others: top-dose activity change, negative = growth inhibition, hits mostly inhibitors. hit rate 15% among 420,000. AID 686978, 2013; note: potency is the fitted concentration of half-maximal effect; % is set by controls: 0 for no effect and ±100 for the full control effect; nearly all actives have a fitted effect of over 55% in size
#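 Chicken DT40 Tdp1-/- cells stably complemented with human TDP1 were seeded at 400 cells/well with DMSO in place of 20 nM camptothecin. After compound pinning, cells grew at least 48 hr at 37 °C; viability read by CellTiter-Glo luminescence.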
# ClpP mod: qHTS Assay for Activators of ClpP; ATP-dependent Clp protease proteolytic subunit (Bacillus subtilis (strain 168)), P80244; AID 651965, 2013; purified B. subtilis ClpP, FRET peptide cleavage, 20 min; hit rate 1.9% among 340,000; Potency, µM (top dose mostly 57.5 µM), for inactives: at the top dose activity change, negative = active; active = well fitted falling curve with a large enough effect; inconclusive = small, poorly fitted or top-dose-only effect; inactive = no such curve, though single readings can be large or run the other way; note: potency is the fitted concentration of half-maximal effect; the source files actives as falling curves though it sought activators and does not explain the sign; nearly all actives have a fitted effect of over 65% in size
#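 Buffer: 100 mM Tris/HCl pH8, 100 mM KCl, 0.05% low protease BSA, 2.5% glycerol, 0.01% Tween-20. ClpP 10 microg/mL final; 20 min RT; delta FRET normalized to ADEP and DMSO controls.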
# An asterisk follows results filed as active; ? = inconclusive; . = not tested or not shown. Unless noted, calls come from the whole dose curve; as a rule, active = well fitted inhibition curve with a large enough effect; inconclusive = small, poorly fitted or top-dose-only effect; inactive = flat fitted curve, though single readings scatter.
SMILES,DT40 TDP1 CPT,IL1B secr inh,DRD3 agonist,DRD3 antagonist,TDP1 cell noCPT,ClpP mod
Cc1ccc(Nc2nnc(-c3ccc(C)c(S(=O)(=O)N4CCN(C)CC4)c3)c3ccccc23)cc1,18.4µM*,.,2.8,.,16.4µM*,-4.4%
Fc1ccc(N/N=C/c2ccc(N3CCOCC3)cc2)c(F)c1,12.1%,13.3,1.1,-5.8,?,35.5µM*
Cc1ccc(CNC(=O)c2cc3sccc3n2Cc2ccc(Cl)cc2)cc1,?,.,-25.2,.,?,?
CCCCCn1c2c(c(=N)c3ccccc31)CCC2,1.84µM*,?,-3.2,5.0,1.46µM*,.
CCOc1ccc(Sc2cc(C(=O)NC(C)CC)c3ccccc3n2)cc1 (configuration not stated),-15.2%,.,2.6,.,-15.3%,-4.8%
CCOc1cc2c(c3c1C(c1ccccc1)N(S(=O)(=O)c1ccc(C)cc1)C3)C(=O)C=CC2=O (configuration not stated),0.517µM*,-117.8*,-17.5,-114.6*,0.581µM*,1.4%
COc1ccc(NC(=O)c2cnc3cc(C)ccn3c2=O)c(OC)c1,0.5%,.,-7.6,.,-2.5%,-6.1%
Cc1ccc2[nH]c(O)c(N=NC(=O)C3CC3c3ccccc3)c2c1Br (configuration not stated),20.6µM*,6.8,6.1,-0.9,23.1µM*,-1.4%
CN(C)c1ccc(/C=C/c2nc3ccccc3s2)cc1,16.4µM*,-25.1,-4.7,-21.9,0.1µM*,-1.0%
CCCCCCCCn1c2c(c(=N)c3ccccc31)CCC2,0.411µM*,-95.7*,-0.1,-0.9,0.411µM*,.
CCN1CCN(c2nc3ccccc3n3cnnc23)CC1,-7.4%,-20.1,-22.4,-70.0*,-21.6%,-6.2%
O=C(O)CCC(=O)NNc1ccccc1[N+](=O)[O-],12.0%,13.0,2.8,21.3,-7.8%,-13.3%
Cn1c(=O)[nH]c(=O)c2c1nc(N/N=C/c1ccncc1)n2Cc1ccc(Cl)cc1,?,39.6,12.9,5.4,-1.9%,-0.7%
c1ccc(CN2CCOCC2)cc1,-3.7%,21.9,-0.1,-13.7,-6.4%,0.3%
COC(=O)c1ccc([C@H]2Nc3ccc(S(=O)(=O)Nc4ccc(F)cc4)cc3[C@H]3C=CC[C@H]32)cc1,3.66µM*,.,1.4,.,3.26µM*,0.2%
CCNC(=O)N(C)[C@H]1C[C@H]2c3[nH]c4ccccc4c3CCN2C[C@H]1[C@H](C)O,-17.4%,17.7,3.6,15.8,5.1%,-19.2%
O=C(Nc1c(C(=O)N2CCN(c3ccc(F)cc3)CC2)oc2ccccc12)c1c(F)cccc1F,?,.,4.4,.,?,-11.8%
O=C(Nc1cccc(S(=O)(=O)Nc2ccc(Cl)cc2)c1)c1ccccn1,?,16.0,1.3,-8.1,?,-1.7%
O=C(NCc1ccccc1)C(c1ccncc1)n1c(=O)c(-c2cc3ccccc3[nH]2)nc2ccccc21 (configuration not stated),?,-29.4,6.9,26.2,?,-21.4%
COCCCN1C(=O)c2[nH]nc(-c3ccccc3O)c2C1c1ccc(OC)cc1 (configuration not stated),16.4µM*,.,-2.7,.,29.1µM*,-2.1%
CCCn1c(N)c(N(CCOC)C(=O)CSCC(=O)Nc2ccc(OC)cc2)c(=O)[nH]c1=O,-18.8%,13.3,0.3,18.6,-0.3%,-0.6%
CN(C(=O)CN1C(=O)S/C(=C\c2cccc(Cl)c2)C1=O)C1CCS(=O)(=O)C1 (configuration not stated),?,-20.5,4.5,0.0,?,-2.9%
O=C1c2ccc(-c3ccc(F)cc3OCc3ccccc3)cc2S(=O)(=O)c2cccc(C(=O)N3CCCC3)c21,13µM*,14.3,3.5,28.6,14.6µM*,-0.4%
CCCCCC(=O)N(Cc1ccccc1)c1c(N)n(CCOC)c(=O)[nH]c1=O,-3.5%,1.2,-8.5,-13.0,-10.6%,-1.6%
O=C(NCc1ccc2c(c1)OCO2)C(=O)Nc1cc2c3c(c1)CC(=O)N3CCC2,1.3%,-8.9,-1.6,-8.1,-19.7%,-1.6%
SMILES,DT40 TDP1 CPT,IL1B secr inh,DRD3 agonist,DRD3 antagonist,TDP1 cell noCPT,ClpP mod
CCOC(=O)C1=C(O)/C(=C\c2cc(C)n(-c3ccc(F)cc3)c2C)N=C1C,?,-19.4,-7.6,-24.1,14.6µM*,.
O=C(NCc1ccco1)c1ccccc1Br,?,-5.9,0.8,5.5,?,-1.0%
O=C(/C=C/[C@H]1O[C@@H](n2ccc(=O)[nH]c2=O)[C@H](O)[C@@H]1O)NCCc1c[nH]c2ccccc12,1.3%,5.6,11.1,0.0,27.5%,-3.3%
O=C(COc1c(Br)cc(Br)c2cccnc12)Nc1ccccc1F,?,15.3,1.1,42.5,18.4µM*,-0.7%
CC(C)c1ccc(S(=O)(=O)c2nnn3c2nc(NCCc2ccccc2)c2sccc23)cc1,?,.,7.3,.,?,25.1µM*
O=C(c1ccc(CS(=O)(=O)c2ccc(Br)cc2)o1)N1CCN(c2ccc(F)cc2)CC1,?,-8.0,0.3,6.8,23.1µM*,-0.6%
CC(C)(C)NC(=O)NC(=O)COC(=O)COc1ccc(Cl)cc1Cl,18.4µM*,8.4,10.8,11.6,?,1.9%
O=C(Nc1cccc(Br)c1)c1ccc2c(c1)SC1=NS(=O)(=O)CCN12,23.1µM*,-61.7*,-4.0,-0.7,29.1µM*,-10.6%
COc1ccc(C2=NN(C(=S)Nc3ccccc3)C(c3ccccc3)C2)cc1 (configuration not stated),?,-10.9,-7.2,-20.4,18.4µM*,-19.4%
COc1cc2c(cc1OC)CN(Cc1cc(=O)n3c(-c4ccccc4)csc3n1)CC2,?,32.5,-5.8,10.4,?,0.4%

# Screens (PubChem)
